# COUP-TFII inh: blocks human COUP-TFII nuclear receptor; P24468; inhibition, % at 8.6 µM; 370,000 tested, 0.7% active; HEK293T NGFI-A luciferase reporter, luminescence; AID 686940;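 active means inhibition above a per-plate cutoff, mean inhibition of test wells between control levels plus 3 SD, cut at about 38% in these data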;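 further: cells cotransfected with COUP-TFII expression vector driving the NGFI-A reporter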
# SRC2 inh: inhibits human steroid receptor coactivator 2; Q15596; HEK293 GAL4-SRC2 luciferase reporter, luminescence; inhibition, % at 9 µM; 370,000 tested, 0.17% active;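 active means inhibition above the mean inhibition of all tested compounds plus 3 SD, set per campaign, cut at about 52% in these data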
# SRC3 inh: inhibitors of human steroid receptor coactivator 3 (SRC3); HEK293 GAL4-SRC3 luciferase reporter, luminescence; inhibition, % at 3.6 µM; 360,000 tested, 0.17% active; AID 588352;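 active means inhibition above a per-campaign cutoff, the mean of all compounds plus 3 SD, cut at about 60% in these data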;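 further: higher means less SRC3-driven luciferase light from the GAL4 reporter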
# Target sequence (Q9Y6Q9 whole entry, looked up, the tested form may be a part): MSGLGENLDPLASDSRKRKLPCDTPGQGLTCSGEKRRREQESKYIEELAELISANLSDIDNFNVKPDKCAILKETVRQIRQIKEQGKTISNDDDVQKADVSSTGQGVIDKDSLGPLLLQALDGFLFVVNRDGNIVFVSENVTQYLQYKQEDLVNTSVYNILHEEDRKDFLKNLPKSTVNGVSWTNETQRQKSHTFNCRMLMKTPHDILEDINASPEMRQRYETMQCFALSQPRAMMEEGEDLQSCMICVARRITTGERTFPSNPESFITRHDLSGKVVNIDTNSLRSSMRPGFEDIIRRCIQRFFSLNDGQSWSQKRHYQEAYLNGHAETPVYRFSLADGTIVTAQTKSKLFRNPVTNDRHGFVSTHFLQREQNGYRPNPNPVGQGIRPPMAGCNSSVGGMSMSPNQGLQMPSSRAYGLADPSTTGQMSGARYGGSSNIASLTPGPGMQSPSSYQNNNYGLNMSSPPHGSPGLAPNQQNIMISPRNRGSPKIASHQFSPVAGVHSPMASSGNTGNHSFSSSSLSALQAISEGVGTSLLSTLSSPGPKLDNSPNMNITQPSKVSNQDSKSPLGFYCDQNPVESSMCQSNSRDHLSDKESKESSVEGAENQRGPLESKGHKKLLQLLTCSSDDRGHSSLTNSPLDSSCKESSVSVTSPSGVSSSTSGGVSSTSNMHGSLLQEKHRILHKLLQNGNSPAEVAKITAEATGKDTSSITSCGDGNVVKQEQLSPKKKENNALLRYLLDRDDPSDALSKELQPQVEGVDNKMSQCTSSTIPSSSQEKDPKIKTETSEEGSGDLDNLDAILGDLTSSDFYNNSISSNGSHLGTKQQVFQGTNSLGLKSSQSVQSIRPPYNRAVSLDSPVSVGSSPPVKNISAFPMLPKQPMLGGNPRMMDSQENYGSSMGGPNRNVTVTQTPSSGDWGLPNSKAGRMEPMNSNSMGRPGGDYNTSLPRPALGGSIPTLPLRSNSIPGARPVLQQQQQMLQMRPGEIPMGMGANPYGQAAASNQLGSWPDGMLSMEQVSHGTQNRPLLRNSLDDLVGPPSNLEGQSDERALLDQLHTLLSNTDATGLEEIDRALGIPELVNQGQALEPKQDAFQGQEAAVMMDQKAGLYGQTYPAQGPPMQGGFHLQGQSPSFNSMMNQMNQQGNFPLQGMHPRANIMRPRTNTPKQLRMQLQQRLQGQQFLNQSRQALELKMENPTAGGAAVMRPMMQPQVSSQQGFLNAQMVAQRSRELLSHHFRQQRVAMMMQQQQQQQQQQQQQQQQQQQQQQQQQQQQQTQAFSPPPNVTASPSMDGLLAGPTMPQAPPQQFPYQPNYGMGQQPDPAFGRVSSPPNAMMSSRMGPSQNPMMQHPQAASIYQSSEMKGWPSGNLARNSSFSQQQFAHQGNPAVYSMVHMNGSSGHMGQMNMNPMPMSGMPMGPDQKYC
# LRH-1 inv ag: NR5A2 inverse agonism in reporter assay; O00482; HEK293T StAR-luciferase reporter, LRH-1 transfected, 24 h; inhibition, % at 3.6 µM; 360,000 tested, 0.13% active; AID 602396;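 active means inhibition above the mean inhibition of all tested compounds plus 3 SD, cut at about 73% in these data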
# NCOA1 inh: human NCOA1 inhibition. Q15788. HEK293 GAL4-SRC1 luciferase reporter, luminescence. inhibition, % at 3.6 µM. 360,000 tested, 0.12% active. AID 588354;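 active means inhibition above the campaign mean plus 3 SD, with each screening campaign given its own cutoff, cut at about 60% in these data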
# Gal4-VP16 ctr: counter-screen for COUP-TFII antagonists: inhibitors of VP16; 2,500 tested, 25% active; HEK293 Gal4-VP16 luciferase reporter, luminescence; inhibition, % at 8.5 µM; shares compounds with COUP-TFII inh; in the data active means inhibition above about 13%
# NR2F2 inh conf: COUP-TFII (NR2F2) inhibition, confirmation assay; inhibition, % at 8.5 µM; shares compounds with COUP-TFII inh; HEK293 NGFI-A luciferase reporter, luminescence; 2,500 tested, 45% active; AID 687008;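 active means mean inhibition over three repeats above a set limit taken from the earlier primary screen, cut at about 38% in these data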
# Numbers stand for hits; – = inactive; · = not tested or not shown; ! = not confirmed by another sample. Shown are actives, neighbours in structure and some others; about 0.81% of the full set was active somewhere.
SMILES,COUP-TFII inh,SRC2 inh,SRC3 inh,LRH-1 inv ag,NCOA1 inh,Gal4-VP16 ctr,NR2F2 inh conf
CC(=O)Nc1sc2c(c1-c1nc3ccccc3s1)CCCN(C(C)C)C2,45,·,·,·,·,–,–
O=C(c1ccoc1)N1CCN(c2cc(-c3ccccc3)nc3cc(-c4ccccc4)nn23)CC1,–,–,–,–,–,·,·
O=C1NC(=Nc2ccccc2)S/C1=C\c1cccn1-c1ccccc1,–,–,–,–,–,·,·
CC(=O)c1ccc(N2CCN(C(=O)/C=C/c3ccc(S(=O)(=O)N4CCOCC4)cc3)CC2)cc1,–,–,–,–,–,·,·
Cc1c(CCC(=O)N2CCC(C(=O)O)(c3ccccc3)CC2)c(=O)oc2cc3oc4c(c3cc12)CCCC4,53.4,57.6,–,–,–,37.0,–
CC(C)N1CCc2c(sc(NC(=O)c3nc4ccccc4s3)c2C(N)=O)C1,38,–,–,–,–,–,–
CN(C(=O)CC1C(=O)NCCN1Cc1ccc(F)c(F)c1)C1CCCCC1 (stereo not drawn),–,–,–,–,–,·,·
CCc1cccc(NC(=O)Cc2ccc(OC)c(OC)c2)c1,39.5,–,–,–,–,–,–
CCCCCCCC[n+]1cccc2c3ccccc3ccc21,79.9,–,81.1,88.2,–,13.6,77.3
COc1cc(CSc2nnnn2-c2ccc(C)cc2)cc(OC)c1OC,69,–,–,–,–,–,54
C=CCn1c(SCc2c(Cl)cccc2Cl)nnc1-c1cccc(C)c1,–,–,·,·,·,·,·
CCCCCCCCNS(=O)(=O)CC1NCc2cc(F)ccc21 (stereo not drawn),–,–,·,·,·,·,·
COc1ccc(CC(=O)Nc2ccc(-c3nnc(-c4ccccc4)o3)cc2)cc1OC,·,·,–,–,–,·,·
Cc1ccccc1C(=O)N1CCN(c2ccc(NC(=O)c3ccc4c(c3)OCCO4)cc2)CC1,68,–,–,–,–,–,58
CC(=NNc1cc(C)c2ccccc2n1)c1ccccn1,–,–,·,·,·,·,·
CCOC(=O)C1CCN(C(=O)CCc2c(C)nc3cc(-c4ccccc4)nn3c2C)CC1,–,–,–,–,–,·,·
CC(=O)N(Cc1ccco1)c1nc(C(=O)Nc2ccc(Cl)cc2)c(C)s1,–,–,–,–,–,·,·
O=C(NCc1nc2ccccc2[nH]1)C1=C[C@H](C2CC2)C[C@H](OCc2ccc(CO)cc2)O1,–,–,–,–,–,·,·
O=C(Nc1nc2ccccc2[nH]1)c1ccc(F)cc1,–,–,–,–,–,·,·
OCCC1CN(Cc2cnc(-c3ccc(Cl)cc3)nc2)CCN1C1CCCCC1 (stereo not drawn),37,–,–,–,–,–,–
COc1ccc(NC(=O)COc2ccccc2Cc2ccccc2)cc1S(N)(=O)=O,43.5,–,–,–,–,–,–
Cn1nc(C(C)(C)C)cc1C(=O)NCc1cc(F)cc2c1OCOC2,63,–,–,–,–,–,61
COc1ccc(S(=O)(=O)N(CC(=O)N2CCCCCC2)c2ccccc2OC)cc1,–,–,–,–,–,·,·
O=C(Nc1ccc(OC(F)F)c(Cl)c1)Nc1ccc2c(c1)OCO2,–,–,–,–,–,·,·
Cn1nc(CC(=O)Nc2ccc3c(c2)OCCO3)c2ccccc2c1=O,68,–,–,–,–,–,53
SMILES,COUP-TFII inh,SRC2 inh,SRC3 inh,LRH-1 inv ag,NCOA1 inh,Gal4-VP16 ctr,NR2F2 inh conf
COC(=O)C1=C(C)N(C)C(=NCc2ccccc2)NC1CCc1ccccc1 (stereo not drawn),–,–,·,·,·,·,·
COc1ccc(-c2csc(NC(=O)C3CCN(C(=O)c4ccc(F)cc4)CC3)n2)cc1OC,55.1,–,–,–,–,–,–
COc1ccc2cc3[n+](cc2c1O)CCc1cc2c(cc1-3)OCO2,–,–,·,–,·,·,·
O=c1c2cc3ccccc3nc2ncn1CCc1ccc(Cl)cc1,–,–,·,–,·,·,·
Nc1ccc(-c2ccc(N)c(C(=O)O)c2)cc1C(=O)O,–,–,–,–,–,·,·
c1ccc(CNc2ncnc3scc(-c4cccs4)c23)nc1,60,–,–,–,–,–,–
CC(=O)N1CCN(S(=O)(=O)c2ccc3c(c2)oc(=O)n3C)CC1,–,–,·,·,·,·,·
O=C(COC(=O)c1ccc[nH]c1=O)Nc1ccc(N2CCCCC2)cc1,86,87,–,–,–,77,71
C=CCc1c(OC(C)=O)c2ccccc2n(C)c1=O,40,–,–,–,–,–,–
CN(C)c1ccc(C=c2c3ccccc3n3c2c2c([n+]3C)CCCC2)cc1,87.5,–,79.1,93.9,68.9,28.1,82.0
COc1cc(NC(=O)CSc2nc3[nH]ncc3c(=O)n2-c2ccccc2C)cc(OC)c1OC,–,–,–,–,–,·,·
O=S(=O)(c1ccccc1)N1CCCc2nc(-c3ccc(F)cc3)ccc21,–,–,·,·,·,·,·
C=CCN(C(=O)CSc1nc2[nH]ncc2c(=O)n1-c1ccccc1OC)c1ccccc1,42,–,–,–,–,–,–
O=C(NCCN1CCC(n2c(=O)[nH]c3ccccc32)CC1)c1ccc(C(F)(F)F)cc1C(F)(F)F,44,–,·,–,·,–,–
COc1ccc(NS(=O)(=O)c2cccc(NC(=O)c3ccc(Cl)nc3)c2)cc1,75.2,–,–,–,–,–,65.9
CN(C)c1ccc(C=C2C=C(c3ccccc3)OC2=O)cc1,–,–,–,–,–,·,·
O=C(c1ccccc1)N1CCN(c2ncnc3sc4c(c23)CCC4)CC1,40,–,–,–,–,–,–
NS(=O)(=O)c1cccc(NS(=O)(=O)c2cccc(C(F)(F)F)c2)c1,43,–,–,–,–,–,–
CCN1/C(=C/C(C)=C/c2sc3ccccc3[n+]2CC)Sc2ccccc21,72!,–,70,77,–,26,74
N#CCSc1nnc(-c2sc3ccccc3c2Cl)o1,52.8,–,–,–,–,–,43.8
CCn1c2ccccc2c2nnc(SCC(=O)N3CC(C)OC(C)C3)nc21 (stereo not drawn),–,–,–,–,–,·,·
COc1ccc(Cl)cc1Nc1nc(-c2sc(NC(=O)C(C)(C)C)nc2C)cs1,41,–,–,–,72,–,42
Cc1c(N(C(=O)c2ccccn2)C2(C(=O)NC3CCCC3)CCCCC2)c(=O)n(-c2ccccc2)n1C,–,–,–,–,–,·,·
Cc1ccc2cccc(S(=O)(=O)N3CCCc4ccccc43)c2n1,39,–,–,–,–,–,–
CN=c1scc(-c2ccccc2F)n1/N=C/c1ccc(O)c(O)c1O,–,–,–,–,–,·,·
CCOC(=O)NC(=O)C(=CNc1ccc(C)cc1)C(=O)NC(=O)OCC,–,–,–,–,–,·,·
CCCCCCCCCC[n+]1cccc2c3ccccc3ccc21,82.9,–,81.5,90.0,–,19.6,81.6

# High-throughput results from PubChem.
